# PostGolgi ctrl: growth inhibition of yeast control strain, primary screen, counter-screen for post-Golgi transport modulator project. actives 5% (n = 98,000). inhibition, % at 10 µM. AID 738, 2007. efflux-deficient yeast background strain, growth absorbance A615, 16 h
# CYP2C9 activ: human CYP2C9 activators, primary screen, biochemical, luminescence | recombinant CYP2C9, luciferin-H conversion; stronger effect = higher value; factor 1 = untreated enzyme, 0 = blocked | activation factor at 5 µM | actives 1.4% (n = 96,000) | AID 1024, 2008;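 active = activation factor of 2 or more for CYP2C9 at a 5 µM dose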
# CYP2C19 act: human CYP2C19 activators, primary screen, biochemical, luminescence; activation factor at 5 µM; recombinant CYP2C19, luciferin-H EGE luminescence; stronger effect = higher value; 0 = fully inhibited enzyme, 1 = untreated enzyme; AID 1025, 2008; 96,000 tested, under 10 active;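 active = activation factor of at least 2 at 5 µM in the primary screen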
# Target sequence (P33261 whole entry, looked up): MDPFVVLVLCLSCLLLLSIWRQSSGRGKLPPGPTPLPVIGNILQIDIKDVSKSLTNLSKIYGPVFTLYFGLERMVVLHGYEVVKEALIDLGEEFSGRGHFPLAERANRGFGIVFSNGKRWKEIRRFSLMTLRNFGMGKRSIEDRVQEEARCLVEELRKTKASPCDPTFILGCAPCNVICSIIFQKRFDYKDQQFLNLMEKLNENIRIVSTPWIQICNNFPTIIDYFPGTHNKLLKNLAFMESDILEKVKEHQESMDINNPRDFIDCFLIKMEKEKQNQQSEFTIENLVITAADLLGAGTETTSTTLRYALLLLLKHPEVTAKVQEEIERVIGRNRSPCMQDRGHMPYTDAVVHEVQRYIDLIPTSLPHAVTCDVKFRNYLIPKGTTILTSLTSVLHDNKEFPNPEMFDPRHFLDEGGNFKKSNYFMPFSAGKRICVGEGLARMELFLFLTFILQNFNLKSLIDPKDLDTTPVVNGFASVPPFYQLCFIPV
# PostGolgi yeast: phenotypic screen on post-Golgi transport, primary screen | actives 0.9% (n = 98,000) | post-Golgi transport phenotypic cell assay | inhibition, % at 10 µM | AID 739, 2007;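 also: yeast cells grown in 1536-well plates; yeast grown about 18 h at 30C before absorbance read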
# CYP2C9 inhib: blockers of cytochrome P450 2C9 activity – biochemical, luminescence, ADME assay, primary screen | CYP2C9 Supersomes, luciferin-H conversion | inhibition, % at 5 µM | actives 20% (n = 96,000);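 active = blocking of liver enzyme CYP2C9 beyond about 50% at 5 µM, limit read from the data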
# CYP2C19 inhib: blockers of cytochrome P450 2C19 activity – biochemical, luminescence, ADME assay, primary screen | P33261 | CYP2C19 Supersomes, luciferin-H EGE luminescence, 30 min | inhibition, % at 5 µM | actives 21% (n = 96,000) | AID 778, 2007;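 active = CYP2C19 inhibition above a set limit at 5 µM in the primary screen, cut at about 50% in these data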
# A number is an active result; n = inactive; x = no result given. In the library only some 32% were active in any assay of this set; here they are far more common. Rule as the data show it, unless noted: active = inhibition above about 30%; inactive = the rest.
SMILES,PostGolgi ctrl,CYP2C9 activ,CYP2C19 act,PostGolgi yeast,CYP2C9 inhib,CYP2C19 inhib
Cn1nc(Oc2nc(N3CCOCC3)nc(N3CCOCC3)n2)ccc1=O,n,n,n,n,n,n
O=C(O)c1ccc(N2CCCCC2)cc1,n,n,n,31,n,n
CCN(CC)S(=O)(=O)c1ccc(-c2nnc(SCC(=O)Nc3ccc(OC)c(OC)c3)o2)cc1,n,n,n,n,70,n
COc1ccc(C2CC2/C(C)=N/OC(=O)c2cccs2)cc1 (centres undefined),n,n,n,n,75,62
CC(Sc1cccc(C(F)(F)F)c1)C(=O)NC(N)=O (centres undefined),x,2.4,n,x,n,n
COCCOC(=O)C1=C(C)NC(=O)N(C(C)=O)C1c1ccc(Cl)cc1 (centres undefined),n,n,n,n,65.5,58.1
Cc1ccccc1-c1nc2ccccc2c(=O)n1C1CCS(=O)(=O)C1 (centres undefined),n,n,n,n,n,88
CS(=O)c1ccccc1-c1nc(-c2cc(C(F)(F)F)cc(C(F)(F)F)c2)no1 (centres undefined),n,n,n,n,n,n
Cc1ccccc1N1CCN(C(=O)CN2C(=O)c3ccccc3C2=O)CC1,n,n,n,n,n,n
COc1ccc(C2CC(=O)N3CN(c4ccc(C)c(Cl)c4)CSC3=C2C#N)cc1OC (centres undefined),n,n,n,n,96,n
COc1cc(NC(=O)c2cc3sccc3n2C)cc(OC)c1,n,n,n,n,80,86
COc1ccc(S(=O)(=O)n2oc(=O)cc2-c2ccccc2)cc1,n,n,n,n,n,n
COc1cc(NC(=O)C2CCCN2S(=O)(=O)c2ccc3c(c2)CCC(=O)N3)cc(OC)c1 (centres undefined),n,n,n,n,60,n
CCCCc1nc2sc3c(c2c(=O)[nH]1)CCC3,n,n,n,n,n,n
O=C(NC(C(=O)c1ccccc1)n1ccc(=O)[nH]c1=O)c1ccccc1 (centres undefined),30,n,n,n,n,n
Cc1cc(NC(=O)c2noc3c2CCCC3)nn1Cc1ccc(Cl)cc1,n,n,n,n,n,n
COC(=O)c1cccc(NC(=O)C2COc3ccccc3O2)c1 (centres undefined),39,n,n,n,60,67
CCN(CC)CCNc1nc2ccccc2n1C,n,n,n,n,n,n
O=C1c2ccccc2C(Nc2ccc(Cl)cn2)N1Cc1ccccc1 (centres undefined),58,n,n,n,70,81
CN(C)S(=O)(=O)c1ccc(C(=O)Nc2ccc(CCC(=O)N3CCCC3)cc2)cc1,n,n,n,n,59,n
Cc1cc(C(C)c2ccccc2)c(O)c(CN2CCOCC2)c1C (centres undefined),n,n,n,n,n,n
O=C(Nc1cccc(NC(=O)c2ccc(-c3cccc(Br)c3)o2)c1)c1ccco1,n,n,n,n,60,54
O=S(=O)(NCc1csc(-c2cccnc2)n1)c1ccc2c(c1)OCCO2,n,n,n,n,n,57.1
CCOC(=O)c1c(C)c(C(=O)Nc2ccccc2)c(C)n1CC,n,n,n,n,n,n
Cc1ccc(S(=O)(=O)N[C@@H](C)C(=O)N2CCC(C(=O)N3CCC[C@H]3C(=O)O)CC2)cc1,n,n,n,n,n,n
SMILES,PostGolgi ctrl,CYP2C9 activ,CYP2C19 act,PostGolgi yeast,CYP2C9 inhib,CYP2C19 inhib
O=C(CSc1nc(C2CC2)nc2sc3c(c12)CCCC3)NCc1ccco1,n,n,n,n,n,n
COc1ccc(C2Nc3ccc4ccccc4c3-c3c2c(=O)oc2ccccc32)cc1 (centres undefined),n,n,n,n,83,n
C=CCNc1nc(C2(C)CC3(CC(C)(C)OC3=O)C(=O)O2)cs1 (centres undefined),n,n,n,n,n,79.4
COCCn1c(=O)c2c(nc3n2CCN3c2ccc(C)cc2)n(C)c1=O,n,n,n,n,n,n
O=C(NCCc1ccccc1F)C(=O)Nc1nccs1,30,n,n,n,n,n
CC1=C(C(=O)OCC2CCCO2)C(c2cccc(O)c2)NC(=O)N1 (centres undefined),n,n,n,n,n,67.2
CC(C)(C)c1nc(SCC(=O)NCc2ccco2)c2ccccc2n1,n,n,n,n,65,94
CCn1c2ccccc2c2cc(NC(=O)CSc3nnc(-c4ccccc4)o3)ccc21,n,n,n,n,77.7,94.9
COc1cc(C)c(S(=O)(=O)NC2CC(C)(C)NC(C)(C)C2)cc1C,n,n,n,n,n,n
Cn1c(NC(=O)c2ccc(Br)o2)cc(=O)n(C)c1=O,n,n,n,n,n,n
N#CC1=C2SCC(O)(c3ccccc3)N2C(=O)CC1c1ccccc1 (centres undefined),n,n,n,41.4,99.2,97.6
Cc1ccc(CN2CCN(c3ccccn3)CC2)s1,n,n,n,n,50,90
CC(C(N)=O)N1C(=O)C2C3C=CC(C3)C2C1=O (centres undefined),n,n,n,n,n,n
CC(C)CCNC(=O)CCCOc1cc(=O)n(C)c2ccccc12,n,n,n,n,n,n
Cc1nn(C)c(C)c1/C=N/N=C1\CCC2C3CCc4cc(O)ccc4C3CCC12C (centres undefined),n,n,n,n,n,n
CCCSCCCNC(=O)Cn1cc2c(n1)CCCCC2,n,n,n,n,n,n
N#Cc1ccsc1NC(=O)CN1CCCCCC1,n,n,n,n,n,50.1
COc1ccc2c(c1)c1ncn(Cc3ccco3)c(=O)c1n2C,n,n,n,n,72,75
COc1cc(CNC2CCCC2)cc(OC)c1OC,n,n,n,n,n,n
CC(=O)Nc1ccc(S(=O)(=O)NC(=O)C23CC4CC(CC(C4)C2)C3)cc1,n,n,n,n,n,n
COc1ccc(-c2nc(SCC(=O)Nc3cc(C)on3)n[nH]2)cc1,n,n,n,n,89,n
CCCCOC(=O)c1ccc(NC(=O)Nc2ccc(OC)c(OC)c2)cc1,n,n,n,n,n,n
CCCC(C)NCC(=O)Nc1ccccc1-c1ccccc1 (centres undefined),n,n,n,n,n,64.8
Cc1ccc(-n2c(Cn3cnc4ccccc43)nnc2SCC(=O)O)cc1,n,x,x,n,x,x
CCCOc1ccc(N2CC(C(=O)Nc3ncccc3C)CC2=O)cc1 (centres undefined),n,n,n,n,69,n
SMILES,PostGolgi ctrl,CYP2C9 activ,CYP2C19 act,PostGolgi yeast,CYP2C9 inhib,CYP2C19 inhib
COc1ccc(-n2c(-c3ccccc3)nc(=S)c3c2CCCC3)cc1,64,n,n,n,n,n
Cc1nn(Cc2ccccc2)c(C)c1C(=O)OCC(=O)c1cc(C)n(CC(F)(F)F)c1C,n,n,n,n,n,53.1
Cc1ccc(C)c(N2CCN(C(=O)CN3C(=O)c4ccccc4C3=O)CC2)c1,n,n,n,n,n,n
c1cnc(N2CCN(c3nc4ccccc4n4cnnc34)CC2)nc1,n,n,n,n,n,n
COc1cc(-c2nnc(SCc3cc(=O)oc4cc(C)ccc34)o2)cc(OC)c1OC,n,n,n,n,82.9,66.2
O=S(=O)(c1ccc(-c2nnc(SCc3ccccc3)o2)cc1)N1CCCC1,n,n,n,n,n,n
